# Screening data as filed in PubChem.
# The list is not random: actives were taken first. Their share in the collection is about 1.8%.
# RAD54 branch = blocks human RAD54 Holliday junction branch migration; FAM/BHQ fluorescence; inhibition, % at 10.4 µM; 0.14% of 360,000 active; AID 602329;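 active means mean normalized replicate activity at least 40 and at least half of replicates scoring 40 or more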;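 further: 0% = median of neutral control wells and 100% = median of positive control wells; inhibitors cause a drop in the FAM fluorescence signal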
# RAD52 anneal inh = blocks human RAD52 DNA annealing | recombinant RAD52 DNA annealing, FRET fluorescence | 0.46% of 360,000 active | inhibition, % at 18.7 µM;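 active means every replicate showing at least 50% inhibition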
# Target sequence (P43351 whole entry, looked up): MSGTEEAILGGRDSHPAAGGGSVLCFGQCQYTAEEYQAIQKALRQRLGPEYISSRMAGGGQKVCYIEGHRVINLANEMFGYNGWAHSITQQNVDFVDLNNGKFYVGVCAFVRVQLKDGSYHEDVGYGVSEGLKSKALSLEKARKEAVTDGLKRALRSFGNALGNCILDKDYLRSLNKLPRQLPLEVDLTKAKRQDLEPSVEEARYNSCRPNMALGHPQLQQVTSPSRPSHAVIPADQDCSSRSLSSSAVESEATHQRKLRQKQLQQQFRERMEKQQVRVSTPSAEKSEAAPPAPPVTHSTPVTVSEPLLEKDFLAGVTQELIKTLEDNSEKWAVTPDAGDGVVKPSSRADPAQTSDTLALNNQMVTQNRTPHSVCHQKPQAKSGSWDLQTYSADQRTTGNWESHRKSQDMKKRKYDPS
# EWS-Fli block = blocks EWS/Fli oncoprotein-driven transcription. A673 NR0B1-luciferase reporter, viability-normalised. inhibition, % at 12.6 µM. 0.67% of 350,000 active. AID 651661;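 active means mean inhibition of at least 50% after viability correction, with every replicate also passing that limit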;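 further: firefly luciferase signal divided by Alamar Blue viability fluorescence both relative to DMSO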
# GSIS activator = primary screen for activators of insulin secretion dependent on glucose, INS-1E cells, GLuc reporter luminescence. INS-1E GLuc reporter insulin secretion, 2-3 h. activation, % at 16.6 µM. 0.61% of 370,000 active;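 active means lowest replicate activation of at least 40%, so every replicate reaches that level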;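 further: 0% = median of neutral control wells and 100% = median of IBMX positive control wells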
# LGR2 inh = Drosophila LGR2 receptor signaling inhibition; HEK293 LGR2, CRE-luciferase, bursicon-stimulated, 4 h; inhibition, % at 9.99 µM; 0.35% of 380,000 active; AID 720647;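 active means drop in luminescence signal, shown as inhibition above about 50% in the replicate tests, limit read from the data, passing the limit was not always enough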;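 further: agonist challenge used bursicon conditioned medium at about half maximal strength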
# F508del corr = CFTR F508del correction in bronchial cells; CFBE cells, YFP halide quenching; stimulated with forskolin plus potentiator P3; % fluorescence drop versus neutral controls; activity (quench increase), % at 7.58 µM; 0.36% of 350,000 active; AID 720511;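 active means mean added fluorescence quench of at least 8% versus neutral control, with both replicates also reaching 8%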;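 further: cells transiently co-express mutant CFTR-F508del with the halide-sensitive YFP; corrector assay measuring rescue of mutant channel to the surface after 24 h compound exposure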
# The depositor's hits bear a star; i = inactive; ? = inconclusive; · = no result shown.
SMILES,RAD54 branch,RAD52 anneal inh,EWS-Fli block,GSIS activator,LGR2 inh,F508del corr
CCOC(=O)c1c(C)nc2c(C#N)cnn2c1C,12,·,·,·,·,·
C[C@@H]1CCCCO[C@H](CN(C)CC2CC2)[C@H](C)CN([C@@H](C)CO)C(=O)c2cc(NC(=O)c3ccccc3)ccc2O1,12,52*,·,-7,8,0
COc1cc(C(=O)NC2CCN(C)CC2)ccc1Nc1ncc2c(n1)N(Cc1ccccc1)CCC(=O)N2C,31,70*,55*,11,-7,-11
COc1ccccc1-c1ccc([C@H]2[C@@H](CO)N(C(=O)C3CCCCC3)[C@H]2C#N)cc1,-5,-42,2,-12,11,-1
Cc1ccccc1OCC(=O)OCC(=O)NCCc1ccccc1,13,-19,1,0,2,15*
Cc1ccc(CN2CCCCC2C(=O)Nc2ccc(Oc3cccnc3)cc2)o1 (centres undefined),-7,-61,45,-10,13,0
CCOc1ccc(OCc2cccc(C(=O)O)c2)cc1,-2,-8,88*,5,102*,2
C[C@@H]1CN([C@@H](C)CO)S(=O)(=O)c2ccc(C3=CCCC3)cc2O[C@@H]1CN(C)S(=O)(=O)c1ccc(F)cc1,7,-14,15,-6,5,-6
COc1ccc(N2CCN(C(=O)c3cc4c(s3)-c3ccccc3OC4)CC2)cc1,0,-4,5,-9,-3,-1
O=C(NCc1ccccc1)[C@H]1[C@H](CO)[C@H]2Cn3c(cccc3=O)[C@@H]1N2CC1CCCC1,-4,14,0,9,-7,1
COc1cc(C2c3cc4c(cc3C(O)C3COCC23)OCO4)cc(OC)c1OC (centres undefined),5,-12,-1,4,0,-1
COc1cc(/C=C2/SC(=S)N(Cc3ccccc3)C2=O)ccc1OCC(=O)O,-3,-45,15,-7,2,3
COc1ccc(N=c2scc(-c3ccc(OC)cc3)n2CCO)cc1,-5,·,·,·,·,·
Cc1ccc(S(=O)(=O)Nc2cccc(-c3ccc4nncn4n3)c2)cc1,-11,-24,57*,7,3,1
Cc1nc(Cc2ccccc2)sc1CC#N,-3,-8,6,42*,-11,-1
O=S(=O)(NCC(c1ccc2c(c1)OCO2)N1CCOCC1)c1ccc(F)cc1 (centres undefined),-21,-12,1,7,-6,1
CC1(C(=O)NCc2cccc(C(F)(F)F)c2)CCN1Cc1cc2ccccc2o1 (centres undefined),-1,-12,4,·,22,-4
C[C@@H]1CN([C@@H](C)CO)C(=O)Cc2cc(NC(=O)Nc3ccc(C(F)(F)F)cc3)ccc2O[C@H]1CN(C)S(=O)(=O)c1cn(C)cn1,-1,0,5,-9,-3,-1
CC1CCCCC1NC(=O)CN(C)S(=O)(=O)c1cccc2nsnc12 (centres undefined),·,·,·,6,-28,·
CC(=O)N1CCc2c(sc3c2c(=O)n(Cc2ccccc2)c(=O)n3CC(=O)NCC2CCCO2)C1 (centres undefined),-1,-9,7,·,2,-1
Cc1cc(C)c2oc(-c3cccc(N)c3)nc2c1,-3,-24,-78,·,·,0
COc1ccc(Cc2nc(-c3ccc(-n4cccc4)cc3)no2)cc1OC,6,-45,11,56*,-18,4
COC(=O)c1ccc(CNC(=O)CSc2nc3ccccc3[nH]2)cc1,-9,-25,-3,79*,7,1
CC(Oc1ccc2c(c1)c1ccnc3c4ccccc4c(=O)n2c13)C(=O)NCCN1CCOCC1 (centres undefined),89*,·,-21,·,·,7
CCN(C[C@H]1N[C@@](CC)(C(=O)OC)[C@H]2C(=O)N(C)C(=O)[C@@H]12)C(=O)COc1ccccc1,-11,-7,5,-3,15,-2
SMILES,RAD54 branch,RAD52 anneal inh,EWS-Fli block,GSIS activator,LGR2 inh,F508del corr
CCOC(=O)c1sc(=NC(=O)c2ccc(S(=O)(=O)N(C)c3ccccc3)cc2)n(C)c1C,·,-20,3,-5,7,1
COc1cc2c(cc1OC)[C@@H]1Cc3ccc(OC)c(OC)c3CN1CC2,17,4,4,9,6,2
Cc1cccc(N2CCN(C(=S)Nc3ccc4nc(N5CCN(C)CC5)cc(C)c4c3)CC2)c1C,3,49,56*,22,7,-15
CCOC(=O)C1CCN(c2nc3ccccc3nc2C(C#N)C(=O)OC(C)COC)CC1 (centres undefined),-12,·,·,·,·,·
COCCOC(=O)C1=C(C)NC(=O)N(C(C)=O)C1c1ccc(Cl)cc1 (centres undefined),2,·,·,56*,-5,·
COc1ccc(-c2cc(NC=O)c3ncc(-c4ccc(OC)c(OC)c4)n3c2)cc1,6,-23,?,52*,-40,8.4*
COc1ccccc1-c1ccc2c(c1)O[C@H](CN(C)C(=O)Nc1ccccc1)[C@@H](C)CN([C@H](C)CO)S2(=O)=O,-2,-13,13,-6,1,1
CC(=O)Cc1nsc(NC(=O)c2ccc(-c3cccc(Cl)c3)o2)n1,-9,-19,-15,42*,4,-1
O=C(c1ccco1)N1CCN(C2CN(Cc3ccccc3)S(=O)(=O)C2)CC1 (centres undefined),2,-15,-12,47*,-8,0
COc1cc2c(c(OC)c1OC)-c1ccc(OC)c(=O)cc1C(N)CC2 (centres undefined),·,-7,56*,-10,2,1
CC=Cc1ccc2n(c1=O)C[C@H]1[C@H](CO)[C@@H](C(=O)NCc3ccccn3)[C@@H]2N1CCC (mixture of isomers),8,96*,-1,0,-6,2
O=C(NN=Cc1c(O)ccc2ccccc12)c1ccncc1,·,-18,23,·,·,6
COc1ccccc1C1CC(=O)Nc2cc3c(cc21)OCCO3 (centres undefined),-6,-1,40,4,-2,11*
CN(c1ccc(C(=O)N2CCN(Cc3ccccc3)CC2)cc1)S(=O)(=O)c1ccccc1,10,0,16,56*,17,2
NS(=O)(=O)c1ccc(-n2ncc3c(=O)[nH]c(SCC(=O)Nc4nccs4)nc32)cc1,-8,-16,-5,-8,9,8.1*
O=C(CC1NC(=O)NC1=O)Nc1cccc2ccccc12 (centres undefined),6,·,·,·,12,·
Cc1noc(C)c1NC(=O)N(C)C[C@H]1Oc2ccc(NC(=O)Cc3ccccc3)cc2CC(=O)N([C@@H](C)CO)C[C@@H]1C,-8,77*,-22,6,5,4
COc1cc2c(cc1OC)C(c1cccs1)N(C(=O)c1cccnc1)CC2 (centres undefined),-2,-5,37,22,-13,9.9*
O=C(Nc1cccc(C(=O)O)c1)Nc1ccccc1Cl,·,-19,?,-4,70*,1
O=C(Nc1ccc(S(=O)(=O)N2CCOCC2)cc1)c1ccc(=O)[nH]c1,·,-10,-7,43*,16,2
C[C@@H]1CN([C@@H](C)CO)C(=O)c2cc(NS(=O)(=O)c3ccc(F)cc3)ccc2O[C@@H](C)CCCCO[C@H]1CN(C)Cc1ccc2c(c1)OCO2,-3,26,14,-24,-17,0
